Compound activity as filed in PubChem.
Gal4-VP16 FLuc = VP16 counterscreen qHTS for inhibitors of ROR gamma transcriptional activity; 3.5% of 310,000 active; Drosophila S2 Gal4-VP16 UAS-luciferase, luminescence, 20 h; Potency, µM (doses to about 53.6 µM), for the others: at the highest dose activity, negative = inhibition, hits mostly inhibitors;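 also: Gal4-VP16 expression switched on by copper sulfate through the metallothionein promoter; potency is read from the fitted curve at half-maximal effect; nearly all actives have a fitted effect of over 50% in size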
IL-1B inflam inh = qHTS for Inhibitors of Inflammasome Signaling: IL-1-beta AlphaLISA Primary Screen; THP-1 LPS/ATP IL-1B secretion, AlphaLISA, 16 h; active compounds read low; activity change, % at 57.5 µM; 4.7% of 360,000 active; AID 743279, 2014; in the data active = activity change below about -50%; inconclusive = mostly about -30% to -49%
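THP-1 cells pretreated 1 hr with compounds (up to 57.5 uM final), then stimulated with LPS (250 ng/mL final) plus ATP (1.25 mM final); secreted IL-1B measured by AlphaLISA after 16 hr, decreased signal indicating inhibition.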
RORg inh = qHTS for inhibitors of ROR gamma transcriptional activity; Nuclear receptor ROR-gamma (Mus musculus), P51450; Drosophila S2 Gal4-RORgamma UAS-luciferase reporter, 20 h; Potency, µM (highest dose often 53.6 µM), without a hit: top-dose activity change, negative = inhibition, hits mostly inhibitors; 5.4% of 310,000 active; AID 2551, 2010; also: potency is read from the fitted curve at half-maximal effect; nearly all actives have a fitted effect of over 60% in size
Target sequence (P51450 whole entry, looked up, the tested form may be a part): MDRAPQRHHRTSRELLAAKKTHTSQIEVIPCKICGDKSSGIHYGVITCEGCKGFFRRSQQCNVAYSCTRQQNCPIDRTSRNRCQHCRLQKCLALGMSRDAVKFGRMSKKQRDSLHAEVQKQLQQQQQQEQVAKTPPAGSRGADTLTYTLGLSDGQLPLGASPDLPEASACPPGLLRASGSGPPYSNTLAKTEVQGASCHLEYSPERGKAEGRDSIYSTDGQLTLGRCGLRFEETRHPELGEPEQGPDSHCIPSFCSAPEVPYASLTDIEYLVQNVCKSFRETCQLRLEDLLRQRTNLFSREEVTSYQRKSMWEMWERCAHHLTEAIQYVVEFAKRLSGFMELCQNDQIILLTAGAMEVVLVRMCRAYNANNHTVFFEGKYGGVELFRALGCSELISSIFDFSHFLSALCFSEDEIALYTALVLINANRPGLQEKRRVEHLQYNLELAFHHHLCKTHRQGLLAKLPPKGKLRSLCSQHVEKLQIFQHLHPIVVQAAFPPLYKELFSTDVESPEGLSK
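Luciferase reporter read in Schneider cells carrying Gal4-RORγ (mouse) and UAS-Photinus luciferase; cells given compound 1 h before 700 uM copper sulfate induction, then incubated 20 h at ambient temperature.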
TDP1 cell CPT = qHTS for Inhibitors of human tyrosyl-DNA phosphodiesterase 1 (TDP1): qHTS in cells in presence of CPT. chicken DT40 Tdp1-/-;hTDP1 cells + 20 nM CPT, ATP luminescence, 48 h. Potency, µM (doses to about 46.2 µM), without a hit: at the top dose activity change, negative = growth inhibition, most hits filed as inhibitors. 12% of 420,000 active. AID 686979, 2013; also: potency is read from the fitted curve at half-maximal effect; nearly all actives have a fitted effect of over 55% in size
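Cell growth measured by CellTiter-Glo luminescence after a minimum 48 h, 37 C compound exposure with 20 nM CPT in Tdp1-knockout DT40 cells stably expressing hTDP1, seeded 400/well; qHTS titration format.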
DT40 TDP1 no CPT = qHTS for Inhibitors of human tyrosyl-DNA phosphodiesterase 1 (TDP1): qHTS in cells in absence of CPT; Potency, µM (doses to about 46.2 µM), for the others: top-dose activity change, negative = growth inhibition, actives largely listed as inhibitors; AID 686978, 2013; DT40 Tdp1-/- hTDP1 cells, no CPT, ATP luminescence, 48 h; 15% of 420,000 active; also: potency is read from the fitted curve at half-maximal effect; nearly all actives have a fitted effect of over 55% in size
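Chicken DT40 Tdp1-/- cells complemented with human TDP1, screened without camptothecin (DMSO vehicle only), 400 cells/well. Compounds pin-transferred, cells incubated at 37 °C for at least 48 hr. Growth read as ATP-dependent luminescence (CellTiter-Glo, 30 min at RT).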
LDHA block = qHTS assay for inhibitors of human lactate dehydrogenase; purified LDHA, NADH/diaphorase-resazurin fluorescence; active compounds read low; activity change, % (values are at about 110 or 230 µM); L-lactate dehydrogenase A chain (Homo sapiens), P00338; AID 1347041, 2019; 0.15% of 480,000 active; in the data active = activity change below about -30%; inconclusive = mostly about -25% to -30%;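 also: plate controls were DMSO wells for no effect and wells without enzyme for full effect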
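Remaining NADH was detected by diaphorase (0.133 mg/mL) converting 37 µM resazurin to fluorescent resorufin, read at 0 and 20 minutes. The preceding 5-minute room-temperature reaction used 2 nM LDHA, 0.2 mM sodium pyruvate and 0.06 mM NADH at pH 7.4.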
Starred values were filed as active, the others as inactive; ? = inconclusive; nt = not tested or not shown; [ ] = another dose, or the depositor's remark. Shown are actives, neighbours in structure and some others; about 18% of the full set was active somewhere. Unless noted, calls follow the shape of the dose curve; as a rule, active = well fitted curve in the direction sought with a large enough effect; inconclusive = small, poorly fitted or top-dose-only effect, or another doubt; inactive = no such curve, though single readings can be large; an effect the other way counts as inactive or inconclusive. Unless noted, % is scaled to controls: 0 for no effect and ±100 for the full control effect.

SMILES	Gal4-VP16 FLuc	IL-1B inflam inh	RORg inh	TDP1 cell CPT	DT40 TDP1 no CPT	LDHA block
CCOC(=O)C1=C(CN(CCOC)Cc2ccco2)NC(=O)NC1c1ccc(OC(C)C)cc1 (configuration not stated)	nt	nt	nt	nt	nt	3
CC(C)(C)c1ccc(C(=O)/C=C2\NC(=O)CS2)cc1	10µM*	-23	3.2µM*	15µM*	18µM*	-2
Cn1cnc([N+](=O)[O-])c1Sc1nc2ccccc2[nH]1	-24%	-97*	2%	10µM*	18µM*	-10
Cc1ccc(CN2C(=O)C[C@@H](NC(=O)OCC3c4ccccc4-c4ccccc43)C/C=C\C2c2ccc(C)cc2)cc1 (some centres not stated)	nt	-65*	nt	?	?	2
COc1cccc(NC(=O)CSc2nc3c(sc4ccccc43)c(=O)n2CCCN2CCCC2)c1	-1%	?	-22%	?	10µM*	-5
CCOC(=O)c1c(NC(=O)C2CCCCC2)sc2c1CCN(C(C)C)C2	-4%	-9	-25%	15µM*	13µM*	-2
O=C(Nc1ncc([N+](=O)[O-])s1)c1ccccc1Br	?	25	?	21µM*	18µM*	-2
CCOC(=O)c1cc(-c2ccc(OC)cc2)nc2ccccc12	nt	nt	nt	nt	nt	3
COc1ccc(NC(=O)CN(C)C(=O)/C=C/c2cn(-c3ccccc3)nc2-c2ccc(C)cc2)cc1	nt	-8	nt	?	21µM*	-7
COc1ccc(-c2cc(C(=O)N/N=C(\C)c3ccco3)c3ccccc3n2)c(OC)c1	-30%	-16	6.3µM*	?	?	-4
O=[N+]([O-])c1ccc(Nc2cccc3ccccc23)nc1	nt	nt	nt	nt	nt	11
O=C1CC(c2cc(F)cc(F)c2)c2cc3c(cc2N1)OCO3 (configuration not stated)	nt	nt	nt	?	16µM*	-8
COc1cccc(/C=N/NC(N)=S)c1OCc1ccccc1Cl	4µM*	-14	3.2µM*	2.9µM*	4.1µM*	-9
C/C(=N\NC(=O)c1ccc(Cl)cc1)c1ccc(Br)s1	1.1µM*	-28	0.35µM*	12µM*	10µM*	-10
CCC(=O)Nc1ccc2c(c1)nc(CCNC(=O)c1ccc(C)c(F)c1)n2C	nt	nt	nt	nt	nt	-7
COc1ccc(-n2[nH]c(CSc3nnnn3-c3ccccc3)cc2=O)cc1	nt	nt	nt	nt	nt	5
C[C@@H]1CN([C@@H](C)CO)C(=O)c2cc(NC(=O)c3ccccc3)ccc2O[C@@H](C)CCCCO[C@@H]1CN(C)Cc1ccc(C(F)(F)F)cc1	nt	?	nt	9.2µM*	7.3µM*	0
CCCCNS(=O)(=O)c1ccc2nc(SCC(=O)c3ccccc3OC)[nH]c2c1	-5%	?	1%	10µM*	?	-1
COc1ccccc1CNC(=O)c1cc2cccc3c2n1CC(C)S3 (configuration not stated)	nt	nt	nt	21µM*	23µM*	-1
Cc1c(C(=O)N2CCCCCC2)sc2nc(-c3ccc(F)cc3)cn12	nt	nt	nt	nt	nt	4
CC(C)(C)c1nnc(NC(=O)c2cccs2)s1	?	-6	18µM*	-25%	-12%	-2
CCN(CC)CCCNC(=O)Cn1ncc2c3ccccc3n(Cc3ccccc3)c2c1=O	nt	nt	nt	6%	-10%	-10
Cc1ccc2c(c1)C(=O)C(=O)N2CC(=O)OC(C)C	14%	13	1%	5.2µM*	5.8µM*	13
Cc1[nH]c(=S)sc1Cc1cccc(C(F)(F)F)c1	nt	nt	nt	nt	nt	8
O=C(N/N=C/c1ccco1)c1ccc2nc[nH]c2c1	-8%	-14	-21%	-19%	-17%	-3
SMILES	Gal4-VP16 FLuc	IL-1B inflam inh	RORg inh	TDP1 cell CPT	DT40 TDP1 no CPT	LDHA block
O=S(=O)(Nc1cccc2ccccc12)c1cccs1	17%	37	-3%	-10%	1%	2
Cc1ccc(/C=N/NC(=O)c2cc(-c3ccc(C)o3)[nH]n2)cc1	-4%	6	-15%	13µM*	15µM*	-4
COc1cccc(-c2nn(-c3ccccc3)cc2CN(C)Cc2c(C)nc3ccccn23)c1	?	16	7.1µM*	?	?	1
C/C(=N/NC(=S)NC(C)C)c1ccncc1	nt	nt	nt	nt	nt	7
CCCCc1nc(N2CCCCC2)c(C#N)c2c1CCCC2	nt	nt	nt	nt	nt	-3
COC(=O)C1=CN(c2ccc(OC)cc2)C(N)=C(C#N)C1c1ccc(OC)cc1 (configuration not stated)	nt	?	nt	10µM*	?	-6
COc1cccc(/C=N/Nc2nc(-c3cccnc3)nc3ccccc23)c1	-22%	28	?	16µM*	16µM*	-11
COc1ccc2[nH]c3c(N4CCc5ccccc5C4)ncnc3c2c1	13µM*	-97*	?	1.2µM*	1.3µM*	4
O=C(Cn1cnc2sc(-c3ccccc3)cc2c1=O)NCc1ccco1	nt	16	2%[0.365 µM]	6.5µM*	5.8µM*	2
COc1ccccc1-c1nnc2sc(COc3ccc(Cl)cc3)nn12	-9%	-86*	?	?	16µM*	-6
O=Cc1ccc(-c2ccc(Br)cc2Br)o1	nt	nt	nt	nt	nt	-1
CCC(C)(C)C1CCc2c(sc(NC(=O)CC(C)C)c2C#N)C1 (configuration not stated)	nt	nt	nt	nt	nt	19
CCCCC(CC)C(=O)Nc1ncc([N+](=O)[O-])s1 (configuration not stated)	-2%	-79*	0%	?	?	-2
Cc1ccc(N=C/C(C(=O)C(F)(F)F)=C(\O)c2cccs2)cc1C	nt	nt	nt	nt	nt	6
CC1=CC(C)(C)N2C(=O)C3(N=C(N)NC(Nc4ccccc4)=N3)c3cc(C)cc1c32 (configuration not stated)	0%[0.365 µM]	-78*	6%	?	18µM*	-1
O=C(COC(=O)c1cc(Cl)ccc1O)c1ccc2c(c1)OCO2	nt	-3	nt	-15%	?	-12
Cc1c(OCC(=O)NCC(O)c2ccccc2)ccc2c(-c3ccccc3)cc(=O)oc12 (configuration not stated)	-10%	-63*	?	?	?	-4
Cc1cc(C)c(NC(=O)C2CCN(C(=O)N3CC(C)Oc4ccc(Cl)cc43)CC2)c(C)c1 (configuration not stated)	nt	nt	nt	?	21µM*	-2
CC12CCC(C(=O)n3c1nc1ccccc13)C2(C)C (configuration not stated)	-1%	?	-30%	18µM*	21µM*	5
